According to PubChem BioAssay:
Activity calls are given as the source filed them.

Assays:
[1] = system: XIP peptide (Xip251-270) binding; assay: XIP fragment 251-270 binding compounds – biochemical, small-molecule microarray, fluorescence 635/667 nm, 0.1 µg/mL protein, primary screen (AID 1182); conditions: fluorescent protein binding, 635 nm, higher = more signal, called active from +8 up or from −8 down
XIP peptide (Xip251-270) = assay: compounds binding XIP fragment 251-270 – biochemical, small-molecule microarray, fluorescence 635/667 nm, 0.5 µg/mL protein, primary screen (AID 1183); conditions: fluorescence 635 nm, higher = more signal
[2] = blood-stage malaria parasite viability loss – strain 3D7, DAPI fluorescence, 100 nL, primary screen (AID 1184);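 also: parasites grown inside human red blood cells in medium with human serum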; conditions: P. falciparum 3D7 growth, 3 d, higher = more signal
[3] = target: Homeobox protein Hox-A13 (Mus musculus) (UniProt Q62424); assay: disruptors of Hoxa13 oligonucleotide interaction – biochemical, fluorescence polarization, labeled oligonucleotide, primary screen (AID 1185); conditions: Hoxa13:DNA binding, 15 min, higher = more signal, called active from +8 up or from −8 down
Homeobox protein Hox-A13 (Mus musculus), sequence (Q62424 whole entry, looked up): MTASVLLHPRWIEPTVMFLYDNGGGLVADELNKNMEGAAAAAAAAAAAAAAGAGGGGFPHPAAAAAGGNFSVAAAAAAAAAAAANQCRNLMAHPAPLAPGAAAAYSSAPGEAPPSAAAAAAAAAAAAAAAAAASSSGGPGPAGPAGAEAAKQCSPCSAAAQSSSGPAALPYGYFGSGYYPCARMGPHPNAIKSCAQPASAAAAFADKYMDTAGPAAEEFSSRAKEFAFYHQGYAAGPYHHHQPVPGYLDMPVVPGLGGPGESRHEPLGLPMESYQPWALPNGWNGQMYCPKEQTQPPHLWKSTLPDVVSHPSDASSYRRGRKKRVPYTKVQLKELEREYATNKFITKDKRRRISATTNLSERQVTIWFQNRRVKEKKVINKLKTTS

| SMILES | composite z-score [1] | composite z-score (XIP peptide (Xip251-270)) | z-score [2] | z-score [3] |
| --- | --- | --- | --- | --- |
| O=C1CCCC=C1C(O)C1CCCCC1 (configuration not stated) | -0.459 (inactive) | -0.11 | 0.247 | -0.0768 (inactive) |
| CC[C@@H](c1ccccc1)n1c(=O)n2n(c1=O)[C@H]1[C@H](O)[C@@H]3O[C@@H]3C(=NOCc3ccccc3)[C@H]1CC2 | 0.265 (inactive) | 0.539 | -1.81 | -4.2 (inactive) |
| C[C@@H]1CC[C@H]2C(=O)OC(CN3C(=O)c4ccccc4C3=O)CN2[C@H]1c1ccc(Br)cc1 (some centres not stated) | -0.212 (inactive) | 0.338 | 0.49 | -0.956 (inactive) |
| COC(=O)[C@H](CCSC)NC(=O)CC=C[C@@H](C)CO | -0.0999 (inactive) | 0.334 | -0.979 | -0.265 (inactive) |
| CC(C)[C@@H](OCc1ccccc1)[C@H](C)CON=C1[C@H]2CCn3c(=O)n(-c4ccccc4)c(=O)n3[C@H]2[C@H](O)[C@@H]2O[C@H]12 | -0.874 (inactive) | 0.199 | -2 | -5.16 (inactive) |
| CCN1C(=O)[C@H]2[C@H]3[C@H](O)[C@H](O)CC(=NO[C@@H]4O[C@H](COC(C)=O)[C@@H](OC(C)=O)[C@H](OC(C)=O)[C@H]4OC(C)=O)[C@@H]3CC[C@H]2C1=O | 0.369 (inactive) | -0.191 | 1.87 | -1.75 (inactive) |
| CC(C)[C@H](NC(=O)OC(C)(C)C)[C@@H](O)CC(=O)C(C)(C)C | -0.232 (inactive) | -0.19 | 0.227 | -0.092 (inactive) |
| C[C@H]1CC[C@H]2C(=O)N[C@H](Cc3ccccc3)C(=O)N2[C@@H]1c1ccccc1 | 0.469 (inactive) | 0.647 | 0.388 | -0.879 (inactive) |
